These results are taken from the supplement of paper PMC8975748.

Structures can show the parent of a compound that is named as a salt.

This experiment concerns Saccharomyces cerevisiae BY4741 SeMeCo community. The experiment can be described thus: z-score of subpopulation abundance vs DMSO median, subpopulation auxotrophic for HLU; higher = larger share of this subpopulation than in DMSO controls. Particulars: 10 µM; 24 h; SM minimal medium; subpopulation (auxotrophy): HLU. As to the method: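 Fluorescent four-plasmid SeMeCo (self-establishing metabolically cooperating S. cerevisiae BY4741 community; plasmids pH-mRuby2, pL-mWasabi, pU-eCFP, pM-TagRFP657) was grown 24 h in minimal SM medium with each Selleck FDA-approved drug at 10 µM in 384-well plates. Cells were fixed and imaged by high-content confocal microscopy. For each auxotrophic subpopulation (and the prototroph), a z-score gives the deviation from the DMSO vehicle-control population median.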
For the compound `C[N+]12CCC(CC1)C(OC(=O)C(O)(c1ccccc1)c1ccccc1)C2` (centres undefined) [Clidinium Bromide], the “z-score of subpopulation abundance” value was -0.31. In the case of `CCN(C)C(=O)Oc1cccc([C@H](C)N(C)C)c1` [Rivastigmine] it was -0.24; in that of `COc1ccc(C(CN(C)C)C2(O)CCCCC2)cc1` (centres undefined) [Venlafaxine HCl], -0.14. In the case of `CN(C)[C@@H]1C(=O)C(C(N)=O)=C(O)[C@@]2(O)C(=O)C3=C(O)c4c(O)cccc4[C@@](C)(O)[C@H]3C[C@@H]12` [Tetracycline HCl] it was 0.02; in that of `C[CH2][Hg][S]c1ccccc1C(=O)[O-].[Na+]` [Thimerosal], 15.9; in that of `CC(NC(C)(C)C)C(=O)c1cccc(Cl)c1` (centres undefined) [Amfebutamone (Bupropion) HCl], -0.82. In the case of `CC(C)=CCOc1c2occc2cc2ccc(=O)oc12` [Imperatorin], the “z-score of subpopulation abundance” value came out at 0.14.

As to `CC[C@@H](C(N)=O)N1CCCC1=O` [Levetiracetam], the “z-score of subpopulation abundance” value was -0.28.

Turning to `CCCCCCCCCCCCCCCC[n+]1ccccc1` [Cetylpyridinium Chloride], the “z-score of subpopulation abundance” value was determined as 9.76. In the case of `O=C(O[C@H]1C[C@H]2CC[C@@H](C1)[N+]21CCCC1)C(O)(c1ccccc1)c1ccccc1` [Trospium chloride] it was -0.58.

In the case of `CC(C)(O)C(Cl)(Cl)Cl` [Chlorobutanol], the “z-score of subpopulation abundance” value was determined as 0.97.

Take `CN(C)C(=O)Oc1ccc[n+](C)c1` [Pyridostigmine Bromide]: the “z-score of subpopulation abundance” value is -0.68. To `Oc1cccc2cccnc12` [8-Hydroxyquinoline] belongs -0.85; to `C=C[C@H]1CN2CC[C@H]1C[C@H]2[C@H](O)c1ccnc2ccccc12` [Cinchonidine], -0.48. Consider `Oc1cc(Cl)ccc1Oc1ccc(Cl)cc1Cl` [Triclosan], for which the “z-score of subpopulation abundance” value worked out at 2.87. Take `CN(C)C(=O)Oc1cccc([N+](C)(C)C)c1` [Neostigmine Bromide]: the “z-score of subpopulation abundance” value came out at 0.32. For the compound `O=c1[nH]c2ccccc2n1CCCN1CCC(n2c(=O)[nH]c3cc(Cl)ccc32)CC1` [Domperidone], the “z-score of subpopulation abundance” value was 1.05. To `CCOC(=O)Nc1ccc(NCc2ccc(F)cc2)cc1N` [Retigabine] belongs 0.77. For the compound `O=c1cccc2n1C[C@@H]1CNC[C@H]2C1` [Cytisine], the “z-score of subpopulation abundance” value was -0.22. To `C[N+](C)(C)CCCCCCCCCC[N+](C)(C)C` [Decamethonium Bromide] belongs 0; to `C#C[C@]1(O)C=C[C@H]2[C@@H]3CCC4=CC(=O)CC[C@@H]4[C@H]3CC[C@@]21CC` [Gestodene], 0.11; to `C=CC[C@]1(O)CC[C@H]2[C@@H]3CCC4=CC(=O)CCC4=C3C=C[C@@]21C` [Altrenogest], 0.03. In the case of `C[C@@H]1O[C@@H](O[C@H]2C[C@@H](O)[C@]3(CO)[C@H]4[C@H](O)C[C@]5(C)[C@@H](C6=CC(=O)OC6)CC[C@]5(O)[C@@H]4CC[C@]3(O)C2)[C@H](O)[C@H](O)[C@H]1O` [Ouabain], the “z-score of subpopulation abundance” value is -1.06.

With `CCN1CC2(OC(=O)c3ccccc3NC(C)=O)CCC(OC)C34C1C(CC23)C1(O)CC(OC)C2CC4C1(O)C2OC` (centres undefined) [Lappaconitine], the “z-score of subpopulation abundance” value is -0.47. For the compound `CNC1CC(N)C(O)C(OC2OC(CO)C(O)C3OC4(OC(C(N)CO)C(O)C(O)C4O)OC23)C1O` (centres undefined) [Hygromycin B], the “z-score of subpopulation abundance” value was -0.44. In the case of `N[C@@H]1C[C@H]1c1ccccc1` [Tranylcypromine (2-PCPA) HCl] it was 0.05. On to `Cn1cc(C2=C(c3cn(C4CCN(Cc5ccccn5)CC4)c4ccccc34)C(=O)NC2=O)c2ccccc21`, for which the “z-score of subpopulation abundance” value is 0.26. With `CN1[C@@H]2CC[C@H]1C[C@@H](OC(=O)[C@H](CO)c1ccccc1)C2` [Hyoscyamine], the “z-score of subpopulation abundance” value worked out at 0.2. To `CC[C@H]1[C@@H]2C[C@H]3[C@@H]4N(C)c5ccccc5[C@]45C[C@@H]([C@@H]2[C@H]5O)N3[C@@H]1O` [Ajmaline] belongs -0.63; to `CN1[C@@H]2CC[C@H]1C[C@@H](OC(=O)C(CO)c1ccccc1)C2` (some centres undefined) [Atropine sulfate monohydrate], -0.61.

For the compound `COc1cc2c(cc1OC)C1CC(=O)C(CC(C)C)CN1CC2` (centres undefined) [Tetrabenazine (Xenazine)], the “z-score of subpopulation abundance” value is -0.31.

Take `CC(=O)O[C@H]1C[C@@H]2CC[C@@H]3[C@H](CC[C@@]4(C)[C@H]3C[C@H]([N+]3(C)CCCCC3)[C@@H]4OC(C)=O)[C@@]2(C)C[C@@H]1[N+]1(C)CCCCC1` [Pancuronium dibromide]: the “z-score of subpopulation abundance” value was -0.5.

On to `CN1C(=O)COc2c(C(=O)NC3CN4CCC3CC4)cc(Cl)cc21` (centres undefined) [Azasetron HCl], for which the “z-score of subpopulation abundance” value was -0.64.

Turning to `CN1c2ccccc2C(NCCCCCCC(=O)O)c2ccc(Cl)cc2S1(=O)=O` (centres undefined) [Tianeptine sodium], the “z-score of subpopulation abundance” value is -0.23.
